Screening data from PubChem.
IL-1B inflam inh: qHTS for Inhibitors of Inflammasome Signaling: IL-1-beta AlphaLISA Primary Screen | THP-1 LPS/ATP IL-1B secretion, AlphaLISA, 16 h; active compounds read low | AID 743279, 2014 | activity change, % at 57.5 µM | 4.7% of 360,000 active; in the data active = activity change below about -50%; inconclusive = mostly about -30% to -49%; note: % is set by controls: 0 for no effect and ±100 for the full control effect
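Secreted IL-1B measured by AlphaLISA bead assay after 16 h compound exposure of THP-1 cells; compounds (final up to 57.5 uM) added 1 h before LPS (250 ng/mL) and ATP (1.25 mM) stimulation; lower signal means less secretion.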
TDP1 cell CPT: qHTS for Inhibitors of human tyrosyl-DNA phosphodiesterase 1 (TDP1): qHTS in cells in presence of CPT | chicken DT40 Tdp1-/-;hTDP1 cells + 20 nM CPT, ATP luminescence, 48 h | Potency, µM (titrated, usually from 46.2 µM), for inactives: at the highest dose activity change, negative = growth inhibition, usual class: inhibitors | 12% of 420,000 active; note: potency is the fitted concentration of half-maximal effect; % is set by controls: 0 for no effect and ±100 for the full control effect; nearly all actives have a fitted effect of over 55% in size
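Chicken DT40 Tdp1-/- cells stably complemented with human TDP1 were seeded at 400 cells/well in medium containing 20 nM camptothecin, exposed to pin-transferred compounds, and grown at 37 °C for at least 48 hr. Viability was read as ATP luminescence.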
TDP1 cell noCPT: qHTS for Inhibitors of human tyrosyl-DNA phosphodiesterase 1 (TDP1): qHTS in cells in absence of CPT; DT40 Tdp1-/- hTDP1 cells, no CPT, ATP luminescence, 48 h; Potency, µM (series often up to 46.2 µM), without a hit: top-dose activity change, negative = growth inhibition, usual class: inhibitors; 15% of 420,000 active; AID 686978, 2013; note: potency is the fitted concentration of half-maximal effect; % is set by controls: 0 for no effect and ±100 for the full control effect; nearly all actives have a fitted effect of over 55% in size
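Growth kinetics read by CellTiter-Glo luminescence after ≥48 hr at 37 °C. Cells: DT40 Tdp1-/- stably carrying human TDP1, 400 per well, compound exposure in the absence of CPT (DMSO vehicle).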
MCF10A rereplic: A quantitative high throughput screen for small molecules that induce DNA re-replication in MCF 10a normal breast cells | MCF 10A DNA re-replication, Hoechst nuclear intensity, 48 h | 2.9% of 350,000 active | Potency, µM (series often up to 46.1 µM), without a hit: top-dose activity, positive = re-replication, hits mostly activators; note: potency is the fitted concentration of half-maximal effect; % of control where 0% means no effect; nearly all actives have a fitted effect of over 50% in size
SW480 rerep: A quantitative high throughput screen for small molecules that induce DNA re-replication in SW480 colon adenocarcinoma cells; SW480 DNA re-replication, Hoechst DNA content imaging, 48 h; Potency, µM (series often up to 46.1 µM), for the others: at the highest dose re-replication activation, most hits filed as activators; 1.8% of 340,000 active; AID 624297, 2012; note: potency is the fitted concentration of half-maximal effect; % of control where 0% means no effect; nearly all actives have a fitted effect of over 55% in size
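First, 250 cells per well were seeded. Next, compound or vehicle (23 nL) was pinned in, plates sat 48 hr at 37 C. Finally Hoechst was added for 40 min before fluorescence scanning.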
Chronic BCR inh: qHTS Assay to Find Inhibitors of Chronic Active B-Cell Receptor Signaling | 0.05% of 340,000 active | Potency, µM (titrated, usually from 46.1 µM), for the others: top-dose activity change, negative = inhibition, usual class: inhibitors | ABC-DLBCL IkBa-CBG/CBR reporter, luminescence ratio, 4 h; active = well fitted inhibition curve with a large enough effect in the signal ratio, with a control signal flat, not every such curve was filed as active; inconclusive = small, poorly fitted or top-dose-only effect, or effect the other way, or a change in a side signal; the % refers to the signal ratio;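 note: potency is the fitted concentration of half-maximal effect; plate controls were basal doxycycline-induced cells for no effect and cells given 10 µM MG132 for full effect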
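Cell line TMD8 (human ABC DLBCL), stably expressing tet-inducible CBG68-IkBa fusion and CBR; IMDM/0.5% FBS; cpd up to 46 uM; dox induction, 4 h, 37C/5% CO2; dual luminescence; green/red ratio; MG132 control.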
Active calls of the source: *; i = inactive; ? = inconclusive; · = no result shown; [ ] = another dose, or the depositor's remark. Only some compounds are listed: those with a hit (about 19% of all), similar ones and a draw of the others. Unless noted, calls come from the whole dose curve; as a rule, active = well fitted curve in the direction sought with a large enough effect; inconclusive = small, poorly fitted or top-dose-only effect, or another doubt; inactive = no such curve, though single readings can be large; an effect the other way counts as inactive or inconclusive.

SMILES	IL-1B inflam inh	TDP1 cell CPT	TDP1 cell noCPT	MCF10A rereplic	SW480 rerep	Chronic BCR inh
O=C1CCCCc2sc(Br)c([N+](=O)[O-])c2N1	-105*	12µM*	12µM*	?	2.9µM*	?
Cc1ccc2cc(C#N)c(N3CCCN(S(=O)(=O)c4ccc(F)cc4)CC3)nc2c1	-13	?	15µM*	24%	1%	?
Oc1[nH]c2ccccc2c1C=Nc1ccc2c(c1)OCCO2	-90*	?	?	?	-6%	?
CCOC(=O)c1c(NC(=O)Nc2ccc(C)cc2)sc2c1CCN(C)C2	·	-5%	-23%	?	18µM*	6%
c1ccc2c(c1)Nc1cc3ccccc3cc1O2	0	2%	?	4%	12%	·
COC(=O)c1c(NC(=O)c2ccco2)sc(C)c1C	10	-7%	-11%	?	?	?
COc1ccc(/C=N/NC(=O)C[n+]2ccccc2)c(OC)c1OC	5	7%	-23%	2%	0%	-1%
Cc1ccc(Cl)cc1N1CCN(C(=O)C2CCN(S(=O)(=O)c3cccnc3)CC2)CC1	0	2.9µM*	4.6µM*	11%	6%	5%
COC(=O)CSc1nnc(C2COc3ccccc3O2)n1-c1ccccc1 (configuration not stated)	23	-25%	-13%	21µM*	23%	?
COc1ccc(-c2coc3cc(O[C@@H]4O[C@H](CO)[C@@H](O)[C@H](O)[C@H]4O)ccc3c2=O)cc1	12	-3%	-17%	-3%	23%[9.22 µM]	-3%
COCCN(CCOC)C(=O)c1ccc(NS(=O)(=O)c2ccc3[nH]c(=O)[nH]c3c2)cc1	i	-9%	-6%	-7%	-27%	-5%
CCn1cc(CN2CCCC(CO)(Cc3ccc(F)cc3)C2)c2ccccc21 (configuration not stated)	-65*	?	?	11%	22%	0%
CC(C)c1ccc(OCC(=O)NNC(=O)c2cnccn2)cc1	·	?	?	-6%	-5%	-6%
CCCN(CC(=O)Nc1ccccc1C)C(=O)/C=C/c1ccc(OC)c(OC)c1	-10	-29%	-17%	·	·	·
Cc1ccc(CNC(=O)C23CN(Cc4ccccc4)CC2C(c2ccc([N+](=O)[O-])cc2)=NO3)cc1 (configuration not stated)	0	?	?	9%	40%[9.22 µM]	0%
CN(C)S(=O)(=O)c1cccc(NC(=O)/C=C/c2ccc(S(=O)(=O)N3CCOCC3)cc2)c1	3	15µM*	18µM*	?	2%	0%
COc1cccc(CCNC(=O)c2cnc3sc(N4CCOCC4)nn3c2=O)c1	·	-26%	?	·	·	·
O=C(NC(=S)N1CCN(c2ccc([N+](=O)[O-])cc2)CC1)c1ccc(F)cc1	16	?	26µM*	?	-13%	-17%
CCC(=O)NC(c1ccc(C)cc1)c1cc(Cl)c2cccnc2c1O (configuration not stated)	·	·	·	-13%	?	-7%
CCOC(=O)c1c(NC(=O)c2cc(OC)c(OC)c(OC)c2)sc2c1CCCC2	·	7%	3%	·	·	·
CC(=O)Nc1ccc(CN(C)c2c(C)nc3ccc(C(=O)N4CCN(C(=O)c5ccco5)CC4)cn23)cc1	22	2%	-16%	·	·	·
CCCCOc1ccccc1C(=O)N(Cc1sccc1C)C1CCS(=O)(=O)C1 (configuration not stated)	·	?	21µM*	·	·	·
Cc1coc2cc3oc(=O)c(CC(=O)NCc4ccc(F)cc4)c(C)c3cc12	·	6.5µM*	5.8µM*	·	·	·
Cc1cc(-c2ccccc2)n[nH]1	4	21%	12%	0.65µM*	-18%	3%
O=C(NC1CC1)C1Nc2ccc(OC(F)(F)F)cc2C2C=CCC12 (configuration not stated)	19	?	13µM*	?	-7%	·
SMILES	IL-1B inflam inh	TDP1 cell CPT	TDP1 cell noCPT	MCF10A rereplic	SW480 rerep	Chronic BCR inh
O=C(CC1NCCc2ccccc21)Nc1ccc(Oc2ccccc2)cc1 (configuration not stated)	-153*	?	?	?	?	?
CCC1(c2ccccc2)NC(=O)N(CC(=O)N2CC(=O)Nc3ccccc32)C1=O (configuration not stated)	1	20%	?	9%	3%	5%
O=C(c1cscn1)N1CCOc2ccc(CN3CCC(Oc4cccnc4)CC3)cc2C1	·	?	0.29µM*	·	·	·
COc1ccccc1N1CCN(CCCNC(=O)c2cnn(-c3cccc(Cl)c3)c2C2CCN(C(=O)OC(C)(C)C)CC2)CC1	·	9.2µM*	7.3µM*	·	·	·
O=C(Nc1ccc([N+](=O)[O-])cc1)Nc1nc(-c2ccc(Cl)s2)cs1	-99*	4.6µM*	3.7µM*	2.9µM*	-45%	12%
Cc1nccc2oc(=O)c(NC(=O)c3ccc(Cl)cc3)cc12	-21	-4%	-7%	-5%	-10%	-9%
Cc1ccc(C(=O)Nc2ccc(S(=O)(=O)NC3=NCCCCC3)cc2)cc1S(=O)(=O)N1CCOCC1	0	?	-5%	12%	-8%	6%
CCN1CCN(Cc2c(O)ccc3c(C)c(-c4ccc(OC)cc4)c(=O)oc23)CC1	·	?	23µM*	·	·	·
CCOC(=O)c1ccc(CN(Cc2ccc(F)cc2)S(=O)(=O)c2ccc(F)c(C(=O)Nc3c(C)cccc3C)c2)cc1	·	?	?	·	·	9%
CCSc1ncc(Cl)c(C(=O)Nc2sc3c(c2C(=O)OC)CCCC3)n1	·	0%	-8%	·	·	·
CCNC(=O)N1C(=O)C2(OCCO2)c2cc(Br)ccc21	7	-14%	-18%	-2%	-16%	1%
Cc1c(Cl)cccc1NC(=O)c1cc(-c2cccs2)on1	·	?	-28%	·	·	·
N#Cc1c2c(c(Nc3ccc(F)cc3)n3c1nc1ccccc13)CCCC2	11	16µM*	18µM*	?	7%	·
O=C(NCC1COc2ccccc2O1)C1CCN(S(=O)(=O)c2ccc(Cl)cc2)CC1 (configuration not stated)	-7	?	?	12%	2%	4%
COC(=O)CN(c1ccccc1OC)S(=O)(=O)c1ccccc1	13	-4%	-15%	?	-7%	2%
CN(C)CCCN(C(=O)CCc1ccccc1)c1nc2ccc(F)cc2s1	-18	-19%	16µM*	1%	4%	?
